Shown are actives, neighbours in structure and some others; about 6.6% of the full set was active somewhere.
BoNT A protease: blocks Botulinum neurotoxin A light chain protease. inhibition, % at 10 µM. 360,000 compounds, 0.17% hits. multiplex microsphere protease substrate cleavage, flow cytometry; note: plate controls were buffer without enzyme for full effect and enzyme alone for no effect
BoNT-F LC inh: blocks Botulinum neurotoxin F light chain protease. Multiplex microsphere protease cleavage assay, flow cytometry. inhibition, % at 10 µM. 360,000 compounds, 0.22% hits. AID 588497; in the data active = inhibition above about 35%, passing the limit was not always enough; inconclusive = no clear call, values can overlap the other calls; note: plate controls were buffer without enzyme for full effect and enzyme alone for no effect
Anthrax LF prot: blocks Bacillus anthracis lethal factor protease; P15917; multiplex microsphere protease cleavage assay, LF; inhibition, % at 10 µM; 360,000 compounds, 0.12% hits; AID 588501; note: plate controls were buffer without enzyme for full effect and enzyme alone for no effect
GDH-TPI counter: inhibits GDH-TPI coupling enzymes, artifact for Mtb FBA screen | GDH-TPI coupled enzyme counterscreen, NADH absorbance | inhibition, % at 4.8 µM | 360,000 compounds, 1.2% hits; in the data active = inhibition above about 30%;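 note: 0% = DMSO wells and 100% = wells lacking the enzyme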
Autofluor counter: counter-screen for toxin protease inhibitors: compound fluorescence | compound autofluorescence counterscreen, microsphere flow cytometry; hits give high values | fluorescence intensity (no concentration beside the values) | 360,000 compounds, 3.1% hits; in the data active = fluorescence intensity above about 16000; inconclusive = no clear call, values can overlap the other calls
Mtb FBA inh: inhibitors of M. tuberculosis fructose-bisphosphate aldolase | P9WQA3 | purified M. tuberculosis FBA, fluorescence read-out | inhibition, % at 1 µM | 360,000 compounds, 2.3% hits | AID 588726; in the data active = inhibition above about 27%;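 note: 0% = vehicle and 100% = reference inhibitor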
Numbers without * were called inactive; ? = inconclusive; nt = no result given. Cut-off read from the data, not from the text of the source, unless noted: active = inhibition above about 30%; inconclusive = no clear call, values can overlap the other calls; inactive = below that.

SMILES	BoNT A protease	BoNT-F LC inh	Anthrax LF prot	GDH-TPI counter	Autofluor counter	Mtb FBA inh
CC(=O)Nc1cccc(NC(=O)CCn2cnc3cc(C)c(C)cc32)c1	0	-2	-2	-6	22641*	0
CC(=O)OCCn1c2nc(=O)[nH]c(=O)c-2nc2cc(C)c(C)cc21	8	42*	-10	15	2682	-12
CC(C)CCN=Cc1c(O)n(-c2ccccc2)c(=O)c2ccccc12	?	1	-1	23	22931*	0
COc1ccccc1NC=C1C(=O)OC2(CCCCC2)OC1=O	0	2	-6	33*	9820	-1
CC(=O)c1cccc(CN2CCC(CO)(CCCc3ccccc3)CC2)c1	-2	-6	-1	11	5570	139*
CCc1ccc(OCc2nnc(SCC(=O)N3CCOCC3)o2)cc1	0	-1	0	-9	2749	-3
COc1ccc(/C=C/C=N/NC(=O)COc2ccc(OC)cc2)cc1	0	-7	0	27	2165	-3
CCC1Cc2[nH]c(=S)[nH]c(=O)c2C(c2ccc(F)cc2)O1 (configuration not stated)	-1	5	4	nt	6204	-6
CSc1ccc(-c2nc(CSCC(=O)N3CCOCC3)c(C)o2)cc1	?	-3	-1	9	22931*	7
CC1Cc2ccccc2N1C(=O)c1cnc2ccccn2c1=O (configuration not stated)	-2	-5	-2	18	23725*	0
O=C(CCCc1nc(-c2ccccc2)no1)Nc1cccnc1	-1	-6	2	3	4183	-1
Cc1ccc(-c2ccc(CCC(=O)O)n2-c2ccc(O)cc2)cc1	2	-1	-1	5	10421	7
CCOP(=O)(OCC)c1ccc2c(c1)C(=O)c1ccccc1CC2	0	-7	0	2	4123	1
Cc1nc(S/C(=C/c2ccc(OCc3ccc(C(=O)O)cc3)cc2)C(=O)O)n[nH]1	0	3	-4	31*	3201	4
COc1cc(/C=C2\COC/C(=C\c3ccc(O)c(OC)c3)C2=O)ccc1O	4	?	-1	30	3459	-11
Cc1cc(C)c(C(=O)N2CCCC(N3CCN(c4ccc(F)cc4)CC3)C2)o1 (configuration not stated)	0	-2	0	-2	6179	-2
OCc1cccc(-c2csc(C(O)c3ccco3)n2)c1 (configuration not stated)	0	-6	-4	12	2858	2
CC1CCCCC1N(C)C1CCN(C(=O)CNC(=O)/C=C/c2cccc(Cl)c2)CC1 (configuration not stated)	2	3	-2	-3	4126	6
CCOC(=O)CN(Cc1ccccc1)S(=O)(=O)c1ccc(NC(C)=O)cc1	-4	-4	0	-4	21423*	-3
O=C(/C=C/c1ccco1)Nc1scc(-c2ccccc2)c1C(=O)O	1	-12	-10	66*	4758	2
Cc1c(N=C2N=C(NC(=O)c3ccc(F)cc3)c3ccccc32)c(=O)n(-c2ccccc2)n1C	11	5	9	7	5549	-4
Cc1nn(-c2ccc(F)cc2)c2sc(C(=O)OCC(=O)N3CCC(C)CC3)cc12	?	10	-10	10	19994*	4
CCOC(=O)C1=C(c2ccccc2)N=c2s/c(=C\c3cc(OC)c(OC)c(OC)c3)c(=O)n2C1c1cccs1 (configuration not stated)	41*	19	34*	16	3932	0
O=C(c1cc2ncc(Br)cn2n1)N1CCOCC1	?	0	1	7	24596*	-1
O=C(CCSc1nnc2ccccn12)Nc1ccc(F)cc1	0	2	1	-3	23399*	17
SMILES	BoNT A protease	BoNT-F LC inh	Anthrax LF prot	GDH-TPI counter	Autofluor counter	Mtb FBA inh
C#CCN(C[C@@H]1[C@@H](OC(=O)Nc2cccs2)[C@@H](OC(=O)Nc2cccs2)Cn2c(=O)n(CCCCCC)c(=O)n21)S(=O)(=O)c1ccc(C)cc1	0	2	-1	-3	3765	-3
N#CC1(C#N)C(C(N)=O)C1c1ccccc1 (configuration not stated)	0	0	1	4	2573	1
CC1Nc2ccccc2C(=O)N1NC(=O)c1ccc(Br)cc1 (configuration not stated)	0	-5	-9	0	4562	2
COc1ccc(-c2cn3cccnc3n2)cc1NC(=O)C1CCCC1	-1	-3	-4	23	7878	16
COc1ccc(NC(=O)C2CCCN2C(=O)NC2CCCCC2)cc1 (configuration not stated)	0	3	0	4	5025	0
O=C(O)c1cccc(Cn2c(Cl)c(/C=N/NC(=O)c3ccccc3Cl)sc2=O)c1	0	-5	-4	41*	3385	1
O=C(N/C(=C/c1ccc(Br)cc1)c1nc2ccccc2[nH]1)c1ccco1	-1	-1	3	32*	9452	5
Cc1ccc2nc(SCC(=O)c3ccc4c(c3)OCO4)[nH]c2c1	0	3	-9	9	5248	-4
COc1ccc(NC(C)=O)cc1S(=O)(=O)N1CC=C(c2ccccc2)CC1	0	5	-5	-1	3375	-2
CC(=O)Nc1ccc(S(=O)(=O)N(c2cccnc2)S(=O)(=O)c2ccc(NC(C)=O)cc2)cc1	-2	-6	-1	4	23675*	2
O=C(O)c1cc(-c2ccccn2)n[nH]1	1	1	1	11	22786*	2
CCN(CC)c1ccc2cc(-c3nc4ccccc4[nH]3)c(=O)oc2c1	33*	59*	28	9	14129	2
CC1=CC=CC2=NC(=O)CC(C)(C(=O)N(CC(=O)NC(C)C)C3CCCC3)N12 (configuration not stated)	1	20	-1	15	7542	128*
CCc1ccccc1OCC(=O)NNCC(=O)Nc1cccc(C#N)c1	0	-4	0	-5	4116	-2
O=C(CSc1nc2ccccc2n1CC(=O)N1CCCC1)Nc1nccs1	-1	-2	-1	5	23314*	2
O=C(NCCN1CCN(c2ccccc2)CC1)Nc1ccccc1Br	0	3	6	-4	3663	0
Cc1csc(NC(=O)c2nc3nccc(C)n3n2)n1	-1	-13	-6	27	3620	0
Cc1cc(C)cc(NC(=O)COC(=O)Cn2cnc3c2c(=O)n(C)c(=O)n3C)c1	-2	0	-5	1	8303	-1
Cn1c(=O)[nH]c(=O)c2c1nc(CN1CCN(c3cccc(Cl)c3)CC1)n2CCN1CCOCC1	?	8	3	9	20987*	-4
O=C(Nc1sc2c(c1C(=O)NCc1ccco1)CCCC2)c1ccc2c(c1)OCO2	5	6	-5	18	21722*	13

Screening results (PubChem)
